Structures are written as SMILES. The panel holds about 83,000 compounds, 20% with a hit somewhere; the sample as a whole holds those more often.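 How to read the values: 0–100, growth inhibition (40 = 60% inhibited); 0, no net growth; -100 to 0, cell death (-40 = 40% of starting cells died; -100 = all dead).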 Values without a mark were called inactive. Calls of active or inactive are those of the source. Rule for the calls: active = growth percent below 10; inactive = the rest.

The test system of one assay is UACC-257 melanoma. Briefly: NCI-60 one-dose screen, 48 h (100 = growth as untreated, 0 = no growth, -100 = all killed). The note with it: 10 µM unless noted.
Take `O=C(O)c1ccc2cccnc2c1O`: the growth was -9.12% (active).

Consider `CC[C@@H](c1ccc(O)c(O)c1)[C@@H](CC)c1ccc(O)c(O)c1`, for which the growth is 101%.

As to `Cc1ccc(NC(=O)c2sc3nc4c(cc3c2N)C(=O)CCC4)cc1`, the growth is 74%.

As to `CCOC(=O)/C=C1/SC(=Nc2ccc(C#N)cc2)N(Cc2ccco2)C1=O`, the growth is 54.9%.

With `COP(=O)(OC)C(c1ccc(O)cc1)(c1ccc(O)cc1)c1ccc(O)cc1`, the growth is 100%.

Consider `COc1ccccc1-n1c(-c2ccc(O)cc2C)cn2c3c(=O)[nH]c(=O)n(C)c3nc12`, for which the growth was 82.2%.

The subject of another assay is M14 melanoma. The assay is described as above. The following applies: 10 µM unless noted.
`COc1ccc2ncccc2c1Cc1c(OC)ccc2ncccc12`: the growth is 56.5%.

Take `COc1cc(C2CC(C3C(=O)N(C)C(=O)N(C)C3=O)=NN2c2cc(Cl)cc(Cl)c2)cc(OC)c1OC` (stereo unspecified): the growth was 89.3%.

Take `Cc1sc2nc(NCc3ccccc3)[nH]c(=O)c2c1C`: the growth was 27.8%.

Consider `Cc1cc2c(cc1C)[n+](Cc1ccc3ccccc3n1)cn2Cc1ccc2ccccc2n1`, for which the growth is -13.3% (active).

For `COc1cc(/C=C2\CN(S(=O)(=O)c3ccc(C)cc3)C/C(=C\c3cc(CN4CCOCC4)c(O)c(OC)c3)C2=O)cc(CN2CCOCC2)c1O`, the growth is -40.5% (active).

`O=C1NCCc2c1noc2-c1ccccc1`: the growth was 101%.

On to `C[C@]12CCC(=O)C=C1CC[C@H]1[C@@H]3C[C@@H](O)[C@](O)(C(=O)CO)[C@@]3(C)C[C@H](O)[C@@]12F`, for which the growth was 85.6%.

As for `C/C(=C\CCc1ccsc1)CC/C=C(\C)CCCN1CCSCC1`, the growth is 96.2%.

Consider `COC(=O)Nc1ccc2ccc3c(NC(=O)OC)ccc4ccc1c2c43` (tested in a mixture with another compound), for which the growth is 25.4%.

For the compound `O=C(Nc1nc2c(C(F)(F)F)cccc2s1)c1cc(Cl)ccc1O`, the growth was 8.01% (active).

With `COc1cc(C2=NN(C=O)C(c3cccc(Nc4ccnc5cc(Cl)ccc45)c3)C2)cc(OC)c1OC` (stereo unspecified), the growth was 64.1%.

`COc1cccc(-c2nc(-c3ccc(N)cc3)co2)c1`: the growth is 91.1%.

As for `C[C@@H]1[C@H]2[C@H](C=C3[C@@H]4CC[C@H]5Cc6nc7c(nc6C[C@]5(C)[C@H]4C[C@@H](O)[C@@]32C)C[C@@H]2CC[C@H]3C4=C[C@@H]5O[C@@]6(CC[C@](C)(CO)O6)[C@@H](C)[C@@]5(O)[C@@]4(C)[C@H](O)C[C@@H]3[C@@]2(C)C7)O[C@]12CCC(C)(C)O2`, the growth was 8.26% (active).

Consider `O=C(CNC(=O)c1cccc2ccccc12)Nc1ccccc1Oc1cccc(O)c1`, for which the growth is -8.22% [5 µM] (active).

As for `CCN(CC)CCNCC(=O)Oc1ccc(/C=C/C(=O)CC(=O)/C=C/c2ccc(OC(=O)CNCCN(CC)CC)c(OC)c2)cc1OC`, the growth is -18.6% (active).

Turning to `COc1ccc(-c2cc(-c3nnc(SCC(=O)Nc4ccc(C(C)=O)cc4)n3-c3ccccc3)c3ccccc3n2)cc1OC`, the growth was 93.7%.

On to `COc1ccc2c(c1)[n+](=O)c(C(=O)/C=C/c1cc(OC)c(OC)c(OC)c1)c(C)n2[O-]`, for which the growth is 80.1%.

For `COc1ccc(-c2nc3sc4c(c3c(=O)[nH]2)CCCCCC4)cc1`, the growth was 33.7%.

Consider `CC(=O)Nc1c(Cl)cc2c(c1Cl)Cc1cc([N+](=O)[O-])ccc1-2`, for which the growth is 88.1%.

Turning to `CCN(CC)CCCCCCCNc1c2ccc(Cl)cc2nc2ccc(OC)cc12`, the growth is -48.8% (active).

Turning to `COc1cc(/C=C/c2cc(/C=C/c3ccc(O)c(OC)c3)n(C(=O)c3ccc(Cl)cc3)n2)ccc1O`, the growth is -1.11% (active).

`Cc1n(Cc2ccc3ccccc3c2)c2ccccc2[n+]1Cc1ccc2ccccc2c1`: the growth is -69% (active).

Consider `CCn1cnc(C[C@H](NC(=O)[C@H](CCCCNC(=O)Nc2cc(C(F)(F)F)cc(C(F)(F)F)c2)NC(=O)Nc2cc(C(F)(F)F)cc(C(F)(F)F)c2)C(=O)OC)c1`, for which the growth is -97.4% [100 µM] (active).

For `O=C(Nc1cccc(-n2cc(-c3ccncc3)c(-c3cc(O)cc(Cl)c3)n2)c1)Nc1ccc(Cl)c(Cl)c1`, the growth was -69.2% (active).

In the case of `Oc1ccc(/C=N/Nc2nc3ccccc3s2)c(O)c1`, the growth is 27.1%.

Take `Cc1csc(C#Cc2cncc(O)c2)n1`: the growth was 111%.

As to `COc1cc(/C=C/C(=O)CC(=O)/C=C/c2ccc(OC(=O)CCNC34CC5CC(CC(C5)C3)C4)c(OC)c2)ccc1OC(=O)CCNC12CC3CC(CC(C3)C1)C2`, the growth is 16.5%.

For the compound `N/C(=N\C(N)=N\c1nc2ccccc2s1)c1ccnc(Cl)c1`, the growth is 27.9%.

On to `COc1ccc(NS(=O)(=O)N2CCCCC2)cc1`, for which the growth was 102%.

Consider `C=C1CCC2C(C)(COC(=O)CC)C(OC(=O)CC)CCC2(C)C1C/C=C1/C(=O)OCC1OC(=O)CC` (stereo unspecified), for which the growth was -76.8% (active).

For `Cc1[nH]ccc2cc3nc4ccccc4c3cc12`, the growth is 38%.

With `CC(C)=CCCC(C)c1ccc(C)c2c1OCN(CC1CCNCC1)C2` (stereo unspecified), the growth was -95.4% (active).

Regarding `COc1ccc2c(c1)sc1nc(-c3ccc(N(C)C)cc3)cn12`, the growth is 103%.

Take `COc1cc(/C=C/C(=O)C(C(=O)/C=C/c2ccc(OC(=O)CCNc3nnc(C)s3)c(OC)c2)C(=O)CCNc2nnc(C)s2)ccc1OC(=O)CCNc1nnc(C)s1`: the growth was -2.91% (active).

Regarding `O=C(O)c1ccc2cccnc2c1O`, the growth was 8.98% (active).

For `CC[C@@H](c1ccc(O)c(O)c1)[C@@H](CC)c1ccc(O)c(O)c1`, the growth is 62.4%.

Turning to `Cc1ccc(NC(=O)c2sc3nc4c(cc3c2N)C(=O)CCC4)cc1`, the growth was 85.3%.

With `CCOC(=O)/C=C1/SC(=Nc2ccc(C#N)cc2)N(Cc2ccco2)C1=O`, the growth was 25.8%.

Regarding `COP(=O)(OC)C(c1ccc(O)cc1)(c1ccc(O)cc1)c1ccc(O)cc1`, the growth was 86%.

Take `COc1ccccc1-n1c(-c2ccc(O)cc2C)cn2c3c(=O)[nH]c(=O)n(C)c3nc12`: the growth was 88.7%.

The values are drawn from PubChem BioAssay (NCI).
